This experiment has as its system HGGX6 (H3.3 G34R paediatric high-grade glioma line). Nature of the experiment: growth inhibition (% activity, log2 RLU normalised to DMSO / staurosporine); higher = more growth inhibition. The following applies: 33 µM. A digest of the protocol:
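The growth-inhibition value is the median over replicates. pHGG cell lines and H9-derived neural stem cells on Geltrex-coated 384-well plates received approved drugs by pin tool at a single final concentration of about 33 μM, in triplicate, for 7 days at 37 °C, 5% CO2. CellTiter-Glo luminescence was log2-transformed and normalised per plate to % activity between solvent and positive control wells.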
For `C[C@]12C=CC(=O)C=C1CC[C@H]1[C@@H]3C[C@@H](O)[C@](O)(C(=O)CO)[C@@]3(C)C[C@H](O)[C@@]12F`, the growth inhibition is -0.097%.

Consider `NCCC(O)(P(=O)(O)O)P(=O)(O)O`, for which the growth inhibition turned out to be 1.86%.

As for `CCC[C@@H]1C[C@@H](C(=O)N[C@@H]([C@H]2O[C@H](SC)[C@H](OP(=O)(O)O)[C@@H](O)[C@H]2O)[C@H](C)Cl)N(C)C1`, the growth inhibition is -2.46%.

In the case of `CC(C)[C@H](N)C(=O)OCC(CO)OCn1cnc2c(=O)[nH]c(N)nc21` (stereo not given in full), the growth inhibition is -2.7%.

As to `Nc1ccc(S(=O)(=O)Nc2ccccn2)cc1`, the growth inhibition turned out to be 0.609%.

Consider `CCCCCCCCCCCCCCCCO`, for which the growth inhibition was -1.64%.

For the compound `CC(CN(C)C)CN1c2ccccc2CCc2ccccc21` (stereo not given), the growth inhibition is -2.56%.

On to `NCCCC[C@H](N[C@@H](CCc1ccccc1)C(=O)O)C(=O)N1CCC[C@H]1C(=O)O`, for which the growth inhibition was 1.27%.

Regarding `CC(N)C12CC3CC(CC(C3)C1)C2` (stereo not given), the growth inhibition came out at 0.391%.

Take `CCCCCN(C)CCC(O)(P(=O)(O)O)P(=O)(O)O`: the growth inhibition is -3.74%.

As for `CSc1ccc2c(c1)N(CCC1CCCCN1C)c1ccccc1S2` (stereo not given), the growth inhibition is -0.282%.

As to `CN/C(=N\CCSCc1nc[nH]c1C)NC#N`, the growth inhibition stood at 1.98%.

`CN[C@@H]1[C@H](O[C@H]2[C@H](O[C@H]3[C@H](O)[C@@H](O)[C@H](N=C(N)N)[C@@H](O)[C@@H]3N=C(N)N)O[C@@H](C)[C@]2(O)C=O)O[C@@H](CO)[C@H](O)[C@H]1O`: the growth inhibition is -0.72%.

`COc1cc2c(cc1O)CC[C@@H]1[C@@H]2CC[C@]2(C)[C@@H](O)CC[C@@H]12`: the growth inhibition is 11.7%.

For `CC(C)C[C@H](NC(=O)[C@H](O)[C@H](N)Cc1ccccc1)C(=O)O`, the growth inhibition worked out at 1.9%.

For the compound `CC=CC1=C(C(=O)O)N2C(=O)[C@@H](NC(=O)[C@H](N)c3ccc(O)cc3)[C@H]2SC1`, the growth inhibition was determined as 1.84%.

For `Cc1cc2c(s1)Nc1ccccc1N=C2N1CCN(C)CC1`, the growth inhibition was 0.504%.

Turning to `OC(Cn1cncn1)(Cn1cncn1)c1ccc(F)cc1F`, the growth inhibition turned out to be 1.42%.

For `CC(C)C[C@H](NC(=O)[C@H](Cc1ccccc1)NC(=O)c1cnccn1)B(O)O`, the growth inhibition turned out to be 60.1%.

For `Clc1ccccc1CN1CCc2sccc2C1`, the growth inhibition was 0.755%.

For `CNC(CC(C)C)C(=O)NC1C(=O)NC(CC(N)=O)C(=O)NC2C(=O)NC3C(=O)NC(C(=O)NC(C(=O)O)c4cc(O)cc(O)c4-c4cc3ccc4O)C(O)c3ccc(c(Cl)c3)Oc3cc2cc(c3OC2OC(CO)C(O)C(O)C2OC2CC(C)(N)C(O)C(C)O2)Oc2ccc(cc2Cl)C1O` (stereo not given), the growth inhibition is -2.38%.

Turning to `Nc1ccc(S(=O)(=O)Nc2ncccn2)cc1`, the growth inhibition stood at 0.228%.

Consider `COC1=C(OC)C(=O)C(CCCCCCCCCCO)=C(C)C1=O`, for which the growth inhibition turned out to be 3.84%.

As to `C=C[C@H]1CN2CC[C@H]1C[C@H]2[C@H](O)c1ccnc2ccc(OC)cc12`, the growth inhibition was found to be 1.13%.

Consider `COC(=O)C1=C(C#N)NC(C)=C(C(=O)OC(C)C)C1c1cccc([N+](=O)[O-])c1` (stereo not given), for which the growth inhibition was -3.12%.

Take `CS(=O)(=O)c1ccc(C(=O)Nc2ccc(Cl)c(-c3ccccn3)c2)c(Cl)c1`: the growth inhibition was determined as 2.09%.

For `N=C(N=C(N)N)N1CCOCC1`, the growth inhibition turned out to be 0.804%.

With `CCOC(=O)c1c(CSc2ccccc2)n(C)c2cc(Br)c(O)c(CN(C)C)c12`, the growth inhibition was -2.62%.

As for `CCC[C@H](N[C@@H](C)C(=O)N1[C@H](C(=O)O)C[C@@H]2CCCC[C@@H]21)C(=O)OCC`, the growth inhibition is 2.59%.

Take `CC(=O)OCC(=O)[C@@]12N=C(C)O[C@@H]1C[C@H]1[C@@H]3CCC4=CC(=O)C=C[C@]4(C)[C@H]3[C@@H](O)C[C@@]12C`: the growth inhibition came to 0.221%.

Regarding `CCCNC(C)C(=O)Nc1c(C)csc1C(=O)OC` (stereo not given), the growth inhibition worked out at 1.44%.

Consider `Clc1ccc(C(Cn2ccnc2)OCc2csc3c(Cl)cccc23)c(Cl)c1` (stereo not given), for which the growth inhibition came out at 6.02%.

With `COc1ccccc1OCCNCC(O)COc1cccc2[nH]c3ccccc3c12` (stereo not given), the growth inhibition came to 4.11%.

Consider `O=C1O[C@H]([C@@H](O)CO)C([O-])=C1O.[Na+]`, for which the growth inhibition is -5.19%.

With `CC(C)NCC(O)c1ccc(NS(C)(=O)=O)cc1` (stereo not given), the growth inhibition was -2.93%.

Consider `Cn1nnc2c(C(N)=O)ncn2c1=O`, for which the growth inhibition was -0.426%.

As to `O=C(Nc1cccc2c(=O)cc(-c3nnn[nH]3)oc12)c1ccc(OCCCCc2ccccc2)cc1`, the growth inhibition is -2.27%.

Turning to `CN1CCC(=C2c3ccccc3CCc3sccc32)CC1`, the growth inhibition is -1.66%.

With `Clc1ccc(CCC(Cn2ccnc2)Sc2c(Cl)cccc2Cl)cc1` (stereo not given), the growth inhibition is 10.2%.

Take `COC(=O)[C@@H]1CC2=CC(=O)CC[C@]2(C)[C@@]23O[C@@H]2C[C@@]2(C)[C@@H](CC[C@@]24CCC(=O)O4)[C@H]13`: the growth inhibition is 1.56%.

The values are drawn from the supplement of paper PMC8253809.
